Results from paper PMC5913336, “True equilibrium measurement of transcription factor-DNA binding affinities using automated polarization microscopy”.
pKd: −log10 of the molar value.

Biological target: Oc (Drosophila melanogaster, UniProt P22810 52-141)
Test: FP; 33 mM phosphate pH 7.0, 90 mM NaCl, 0.01% Tween 20, 0.1 mM DTT, 0.5% agarose; room temperature
Conditions: tags: N-GST (pGEX-6P-1, kept); dsDNA, one strand shown

Chain of Oc (P22810 52-141): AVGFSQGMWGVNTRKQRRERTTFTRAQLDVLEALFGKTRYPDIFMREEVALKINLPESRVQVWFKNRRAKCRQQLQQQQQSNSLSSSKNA

Sequence	binding signal	pKd
AGTTATTCCCCT	16.4 Kd / Kd of best base at the position	
AGTTAACCCCCT	60 Kd / Kd of best base at the position	
AGTTAATCTCCT	3.07 Kd / Kd of best base at the position	
AGTTCATCCCCT	177 Kd / Kd of best base at the position	
AGTTAATCCGCT	1.09 Kd / Kd of best base at the position	
AGTTAATTCCCT	123 Kd / Kd of best base at the position	
AGTTAATCCACT	1.54 Kd / Kd of best base at the position	
TGTTAATCCCCT	3.64 Kd / Kd of best base at the position	
AGTAAATCCCCT	19.8 Kd / Kd of best base at the position	
ACTTAATCCCCT	1.03 Kd / Kd of best base at the position	
GGTTAATCCCCT	1.35 Kd / Kd of best base at the position	
AGTTAATACCCT	251 Kd / Kd of best base at the position	
AGTTAGTCCCCT	6.2 Kd / Kd of best base at the position	
CGTTAATCCCCT	2.09 Kd / Kd of best base at the position	
AGTTAAACCCCT	93.6 Kd / Kd of best base at the position	
AGTTAATCGCCT	6.1 Kd / Kd of best base at the position	
AGTTTATCCCCT	1.7 Kd / Kd of best base at the position	
ATTTAATCCCCT	2.15 Kd / Kd of best base at the position	
AATTAATCCCCT	2.08 Kd / Kd of best base at the position	

Sequence	binding signal	pKd
AGTTAAGCCCCT	18 Kd / Kd of best base at the position	
AGTTAATCCCCG	1.11 Kd / Kd of best base at the position	
AGTTAATCCCGT	1.2 Kd / Kd of best base at the position	
AGGTAATCCCCT	3.1 Kd / Kd of best base at the position	
AGTTAATCCCCA	1.11 Kd / Kd of best base at the position	
AGTGAATCCCCT	176 Kd / Kd of best base at the position	
AGTTAATCACCT	7.07 Kd / Kd of best base at the position	
AGTTAATGCCCT	140 Kd / Kd of best base at the position	
AGTTAATCCCCT		~8.42
AGTTAATCCCAT	1.11 Kd / Kd of best base at the position	
AGTTAATCCTCT	1.44 Kd / Kd of best base at the position	
AGATAATCCCCT	183 Kd / Kd of best base at the position	
AGTTAATCCCCC	1.11 Kd / Kd of best base at the position	
AGTTAATCCCTT	1.11 Kd / Kd of best base at the position	
AGTCAATCCCCT	340 Kd / Kd of best base at the position	
AGTTGATCCCCT	15.1 Kd / Kd of best base at the position	
AGCTAATCCCCT	2.31 Kd / Kd of best base at the position	
AGTTACTCCCCT	12 Kd / Kd of best base at the position	
